{"source": "PubChem BioAssay (Tox21)", "note": "Records with an inconclusive call do not appear. Where a call stands in place of a potency, no number is given. Calls of active or inactive are those of the source. Calls follow the shape of the dose curve; as a rule, active = well fitted cell-killing curve with a large enough effect in the repeat runs (not every such curve was filed as active); inconclusive = weak or mixed curves, or effect the other way; inactive = no such curve, though single readings can be large or run the other way. Potency is read from the fitted curve at half-maximal effect."}
{"assay": "qHTS assay to identify small molecule antagonists of the estrogen related receptor signaling pathway with the pleiotropic PPARgamma coactivator (PGC) from Tox21 10K library - cell viability counter screen (AID 1224840); also: nearly all actives have a fitted effect of over 40% in size", "details": "PGC/ERR reporter cells viability, CellTiter-Fluor, 17.5 h; series mostly up to 92.4 µM", "source_text": "National Center for Advancing Translational Sciences [NCATS]\nNIH Chemical Genomics Center [NCGC]\nU.S. Environmental Protection Agency [EPA]\nNational Institutes of Environmental Health Sciences [NIEHS]\nNational Toxicology Program [NTP]\nU.S. Food and Drug Administration [FDA]\nEstrogen related receptors (ERRs), the first orphan nuclear receptors discovered, play an important role in the control of cellular energy metabolism. ERRs are required for high-energy production in response to the environmental challenges. The pleiotropic PPARgamma coactivator (PGC) is a major partner of ERR and a key regulator in energy homeostasis. Together they have been implicated in the etiology of metabolic disorders such as Type 2 diabetes and metabolic syndrome. ERR-alpha was also identified as an adverse marker for breast cancer progression; ERR-alpha-positive tumors have a poor prognosis. To screen and to identify environmental compounds that perturb the ERR and PGC/ERR signaling pathways could provide valuable information for potential therapeutic or preventive measures in the treatment of metabolic disease. To differentiate true PGC/ERR antagonists or agonist from cytotoxic substances, the assay is multiplexed with cell viability assay.\nTox21 Assay Protocol Summary:\nThe PGC/ERR cells were dispensed at 2,000 cells/5 ul/well in 1536-well white plates using a Multidrop dispenser. After the assay plates were incubated at a 37 C/5% CO2 incubator for 6 hours, 23 nL of compounds dissolved in DMSO, positive and negative controls or DMSO only was transferred to the assay plate by a pin tool. The plates were incubated at 37 C for 17.5 hours. 1 ul/well of CellTiter-Fluor reagent was added into the assay plates using a Flying Reagent Dispenser. After 30-minute incubation at 37 C/5% CO2, the fluorescence intensity in the plates was measured using a ViewLux plate reader."}
{"smiles": "Clc1ccccc1C(c1ccccc1)(c1ccccc1)n1ccnc1", "Potency": "17.2 µM (active)"}
{"smiles": "CC1=C(C(=O)OC(C)C)C(c2cccc([N+](=O)[O-])c2)C(C(=O)OC2CN(C(c3ccccc3)c3ccccc3)C2)=C(N)N1", "note": "(stereo not given)", "Potency": "29.8 µM (active)"}
{"smiles": "O=C(O)c1cc(O)c2c(c1)C(=O)c1cccc(O)c1C2=O", "Potency": "inactive"}
{"smiles": "Cc1c(C)c2c(c(C)c1O)CCC(C)(COc1ccc(CC3SC(=O)NC3=O)cc1)O2", "note": "(stereo not given)", "Potency": "inactive"}
{"smiles": "CCCCCCCCCCCCCCCC(=O)OC[C@H](O)[C@H]1OC(=O)C(O)=C1O", "Potency": "inactive"}
{"smiles": "COCCCC/C(=N\\OCCN)c1ccc(C(F)(F)F)cc1", "Potency": "inactive"}
{"smiles": "CCCCCCCCCCn1cc[n+](CCCCCCCCCC)c1C", "Potency": "27.3 µM (active)"}
{"smiles": "COc1ccc(-c2ccc3cc(C(=O)O)ccc3c2)cc1C12CC3CC(CC(C3)C1)C2", "Potency": "inactive"}
{"smiles": "Cc1ccc(O)c(C(C)(C)C)c1", "Potency": "inactive"}
{"smiles": "CCCCC(CC)COP(=O)(O)OCC(CC)CCCC", "note": "(stereo not given)", "Potency": "inactive"}
{"smiles": "C[n+]1ccn(Cc2ccccc2)c1", "Potency": "inactive"}
{"smiles": "Oc1cc2ccccc2c2ccccc12", "Potency": "7.7 µM (active)"}
{"smiles": "c1ccc(CSCc2ccccc2)cc1", "Potency": "inactive"}
{"smiles": "O=C1CCCc2c1cc1ccc3cccc4ccc2c1c34", "Potency": "inactive"}
{"smiles": "Cc1cccc2c1cc1ccc3cccc4ccc2c1c34", "Potency": "inactive"}
{"smiles": "CCCCCCCC[P+](CCCCCCCC)(CCCCCCCC)CCCCCCCC", "Potency": "10.8 µM (active)"}
{"smiles": "Nc1c2ccccc2nc2ccccc12", "Potency": "inactive"}
{"smiles": "CCc1cc(SCc2sc(-c3ccc(C(F)(F)F)cc3)nc2CN2CCN(c3ccc(OC)cc3)CC2)ccc1OCC(=O)O", "Potency": "34.4 µM (active)"}
{"smiles": "CCCCCCCCCCC=O", "Potency": "inactive"}
{"smiles": "Cc1onc(-c2ccccc2Cl)c1C(=O)N[C@@H]1C(=O)N2[C@@H]1SC(C)(C)[C@@H]2C(=O)O", "Potency": "inactive"}
{"smiles": "CC1=C(/C=C/C(C)=C/C=C/C(C)=C/C=O)C(C)(C)CCC1", "Potency": "54.2 µM (active)"}
{"smiles": "CCCCCCCCCCCCCC[P+](CCCC)(CCCC)CCCC", "note": "(tested in a mixture with another compound)", "Potency": "17.3 µM (active)"}
{"smiles": "CC(=O)SC[C@@H](Cc1ccccc1)C(=O)NCC(=O)OCc1ccccc1", "Potency": "inactive"}
{"smiles": "O=C(N/N=C/c1ccccc1O)c1ccncc1", "Potency": "inactive"}
{"smiles": "CS(=O)(=O)CCNCc1ccc(-c2ccc3ncnc(Nc4ccc(OCc5cccc(F)c5)c(Cl)c4)c3c2)o1", "Potency": "33.5 µM (active)"}
{"smiles": "CC1=NC(C)OC1C", "note": "(stereo not given)", "Potency": "inactive"}
{"smiles": "CC[C@H](c1ccc(O)cc1)[C@@H](CC)c1ccc(O)cc1", "Potency": "inactive"}
{"smiles": "NC(=O)C1(N2CCCCC2)CCN(CCCN2c3ccccc3CCc3ccc(Cl)cc32)CC1", "Potency": "26.6 µM (active)"}
{"smiles": "Oc1ccc(N=Nc2ccccc2)cc1", "Potency": "27.7 µM (active)"}
{"smiles": "NC(=NCCCCCCN=C(N)/N=C(\\N)Nc1ccc(Cl)cc1)/N=C(\\N)Nc1ccc(Cl)cc1", "Potency": "54 µM (active) [middle of 4 runs]"}
{"smiles": "On1ccccc1=S", "Potency": "0.605 µM (active)"}
{"smiles": "CC(C)(C)c1ccc(C(=O)CCCN2CCC(OC(c3ccccc3)c3ccccc3)CC2)cc1", "Potency": "29.8 µM (active)"}
{"smiles": "CCCCCCCC[N+](CCCCCCCC)(CCCCCCCC)CCCCCCCC", "Potency": "21.6 µM (active)"}
{"smiles": "Oc1cccc2cc3cccc(O)c3c(O)c12", "Potency": "inactive"}
{"smiles": "CCCCc1oc2ccc(NS(C)(=O)=O)cc2c1C(=O)c1ccc(OCCCN(CCCC)CCCC)cc1", "Potency": "18.8 µM (active)"}
{"smiles": "CC(=O)N1CCN(c2ccc(OC[C@H]3CO[C@](Cn4ccnc4)(c4ccc(Cl)cc4Cl)O3)cc2)CC1", "Potency": "24.3 µM (active)"}
{"smiles": "CNC(=O)c1ccccc1", "Potency": "inactive"}
{"smiles": "COc1cc(/C=C/C(=O)O[C@H]2CC[C@]34C[C@]35CC[C@]3(C)[C@@H]([C@H](C)CCC=C(C)C)CC[C@@]3(C)[C@@H]5CC[C@H]4C2(C)C)ccc1O", "Potency": "inactive"}
{"smiles": "Fc1ccc([C@@H]2CCNC[C@H]2COc2ccc3c(c2)OCO3)cc1", "Potency": "inactive"}
{"smiles": "CC[C@@]1(O)C(=O)OCc2c1cc1n(c2=O)Cc2c-1nc1ccccc1c2/C=N/OC(C)(C)C", "Potency": "inactive"}
